About 83,000 compounds went through this panel and 20% of them were active in at least one assay; those are over-represented in the sample as a whole.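 Cell lines were cultured in 96-well plates, exposed to a single compound concentration, and assessed for percent growth 48 hours later.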 A number with no mark means an inactive call. Activity calls are given as the source filed them. Rule for the calls: active = growth percent below 10; inactive = the rest.

This assay deals with MDA-MB-468 breast. Kind of assay: NCI-60 one-dose screen, 48 h (100 = growth as untreated, 0 = no growth, -100 = all killed). The note with it: 10 µM unless noted.
In the case of `N#C/C=C(\c1ccc([N+](=O)[O-])cc1)n1nnc2cc(Cl)c(Cl)cc21`, the growth was -47.4% (active). Regarding `O=C1/C(=C/c2ccc(Cl)c(Cl)c2)CN(C(=O)C(Cl)Cl)C/C1=C\c1ccc(Cl)c(Cl)c1`, the growth is -52.5% (active).

As to `O=C(O)c1ccc(NC(=O)c2ccc(-c3cccc([N+](=O)[O-])c3)o2)cc1`, the growth is 99.8%. For `Cc1ccc(C(=O)NC2c3ccccc3Oc3ccccc32)cc1` the value was 41.8%; for `CN(C)c1ccc(-c2ccc3[nH]c(=O)nc(-c4ccc(F)cc4)c3c2)cn1`, 1.22% (active). `CCOC(C=O)OCC`: the growth was 102%. Under `CCCCn1c(-c2ccc(C(=O)O/N=C(\N)c3ccc4c(c3)OCO4)cc2)nc(-c2ccccc2)c1-c1ccccc1` stands 73.8%. In the case of `C/C(=N\NC(=O)c1ccncc1)c1ccc(N)cc1`, the growth was 97.1%. As to `COc1ccc(/C=N/C2=C(C#N)C(c3cccc(Cl)c3)c3c(ccc4ccccc34)O2)cc1` (stereo not given), the growth is 3.32% (active). With `Nc1c(C(=O)Nc2ccccc2)sc2nc3c(cc12)CCC3`, the growth is 49.7%.

In the case of `C=C(CNCCc1ccc(O)cc1)[C@@H]1CC[C@]2(COC3CCCCO3)CC[C@]3(C)[C@H](CC[C@@H]4[C@@]5(C)CCC(NCCO)C(C)(C)[C@@H]5CC[C@]43C)[C@@H]12` (stereo not given in full), the growth is -80.1% (active). For `O=C(Nc1ncc(Cc2cccc(C(F)(F)F)c2)s1)c1ccc(-n2cnnn2)cc1`, the growth was 16.7%.

As for `COc1ccc(Cn2cc3c(c2-c2cc(OC)c(OC)c(OC)c2)CCc2cnoc2-3)cc1N`, the growth was -10.1% (active). In the case of `CCCCCCCCCCCCCCCCCC[S+](C)CC` (stereo not given), the growth is -42.5% (active). As to `CC(C)(CC(=O)O)CC(=O)O`, the growth is 96.4%. With `CCOC(=O)c1[nH]c(-c2ccc(Cl)cc2)cc1-c1cccnc1`, the growth is -1.1% (active). `CN(C)c1ccc(/C=C2\C=C(c3nc4ccccc4s3)OC2=O)cc1`: the growth was 79.8%. Turning to `O=c1c2cc(Cl)ccc2oc2ccc(OCCCCCN3CCCCC3)cc12`, the growth was 59.9%. As for `COc1cc(/C=C/c2nnc(-c3cc(-c4ccccc4)n[nH]3)o2)cc(OC)c1OC`, the growth was 101%. `CC(=O)C(C(C)=O)C(c1ccccc1)C(C(C)=O)C(C)=O`: the growth is 98.6%.

Regarding `CCN(CC)CC#CCOC(=O)[C@]1(C)CCC[C@@]2(C)[C@H]1CC(C=O)=C1C=C(C(C)C)CC[C@@H]12`, the growth is 41.5%. As for `CCCCC(CCCCCC(CCCC)C1NC(C)Cc2cc(OC)c(OC)cc21)C1NC(C)Cc2cc(OC)c(OC)cc21` (stereo not given), the growth is -84.7% (active). On to `CC(=O)N1CCN(CCNC(=O)n2cc(-c3ccncc3)c(-c3ccc(O)c(Cl)c3)n2)CC1`, for which the growth is 112%.

Turning to `O=S(=O)(O)c1ccc(N/N=C/c2ccccc2Cl)cc1`, the growth was 107%. Turning to `O=C(Nc1cc(Br)ccn1)c1cc2cc(Nc3nc(-c4ccccc4)nc4ccccc34)ccc2oc1=O`, the growth was 123%.

On to `CCC[S@](=O)c1ccc2nc(NC(=O)OC)[nH]c2c1`, for which the growth was 94.1%.

As to `Nc1nc(Cl)c2[nH]cnc2n1`, the growth is 94.7%. Turning to `O=C(c1ccccc1)N(CCCl)C(=O)N(CCCl)C(=O)c1ccccc1`, the growth is 111%. For `CN(C)c1ccc(/C=C\N=Nc2ccc(Br)cc2)cc1` the value was 106%; for `O=C1Nc2ccccc2Oc2ccc(S(=O)(=O)CC3CO3)cc21` (stereo not given), -5.7% (active); for `C=C(C)[C@@H]1CC=C2c3sc(-c4ccc(C)cc4)nc3C[C@@H](C)[C@]2(C)C1`, 108%.

As to `CS(=O)(=O)CCNCc1ccc(-c2ccc3ncnc(Nc4ccc(OCc5cccc(F)c5)c(Cl)c4)c3c2)o1`, the growth was -56.5% (active). In the case of `Cc1nc(Nc2ccc(F)c(Cl)c2)sc1C(=O)O`, the growth was -1.67% (active).

`Cc1ccc(OCc2occc2C(=O)N2CCOCC2)cc1`: the growth was 103%. For `CN1CCN(CCC=C2c3ccccc3Sc3ccc(S(=O)(=O)N(C)C)cc32)CC1`, the growth is 21.1%. Turning to `COc1cc2cc(Oc3ccc(NC(=O)Nc4ccc(F)c(C(F)(F)F)c4)cc3)c(C)nc2cc1OCCN1CCOCC1`, the growth was -15.6% (active).

In the case of `Cn1cc(-c2ccc(F)c(C(F)(F)F)c2)nc1C1CCN(c2ncnc3[nH]ncc23)CC1`, the growth is 64.6%. Under `CSc1ccc(OC(C)=O)cc1C` stands 93.8%; under `CCN1/C(=C/C(C)=C/c2sc3ccc4ccccc4c3[n+]2CC)Sc2ccc3ccccc3c21`, -87.4% (active). On to `O=C([C@H]1C[C@H]1c1ccc(S(F)(F)(F)(F)F)cc1)N1CCN(c2cc(Cl)ccc2C(F)(F)F)CC1`, for which the growth was 58.9%.

For the origin of these results see PubChem BioAssay (NCI).
